Results on 8 compounds are retold here after PubChem BioAssay (NCATS).

The structures appear in SMILES notation. Several values for one entry are separate records, joined by “and”; a condition that tells them apart may be missing. Equal entries are not always repeated. Records with an inconclusive call do not appear. Activity calls are given as the source filed them. Unless noted, calls come from the whole dose curve; as a rule, active = well fitted curve in the direction sought with a large enough effect; inconclusive = small, poorly fitted or top-dose-only effect, or another doubt; inactive = no such curve, though single readings can be large; an effect the other way counts as inactive or inconclusive.

Assay [1] deals with T1, Hexokinase-4 (Homo sapiens) + Glucokinase regulatory protein (Homo sapiens) (UniProt P35557+Q14397). The experiment in a line: qHTS assay for inhibitors of recombinant human GCK-GKRP interaction: HTRF assay (AID 743207).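 Note: 0% = DMSO with GCK present and -100% = DMSO wells lacking GCK.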 The gist of the method: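 HTRF read-out (ex 320 nm; 615/665 nm emission) after 60 min RT equilibration of 5 nM GST-GCK, 5 nM FLAG-GKRP, 2 uM S6P, compound and anti-FLAG/anti-GST detection antibodies; signal normalized between DMSO wells with and without GCK.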
(qHTS replaces the single test concentration by a dilution series.)

The nature of assay [2]: qHTS Assay for Identifying Gametocytocidal Compounds (AID 743244).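 Note: % is set by controls: 0 for no effect and ±100 for the full control effect; actives lower the fluorescent signal which means gametocytes are killed.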 The note with it: P. falciparum 3D7 stage III-V gametocytes, alamarBlue, 72 h; max response: stronger effect = lower value. The gist of the method: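 Late gametocytes (III–V), P. falciparum 3D7; 72 h drug, then 24 h alamarBlue; resazurin reduction read by fluorescence.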
Assay [3] in a line: qHTS assay for cell viability of HEK293 cells (AID 743288). Note: % is set by controls: 0 for no effect and ±100 for the full control effect; nearly all actives have a fitted effect of over 50% in size. Conditions: ATP luminescence (CellTiter-Glo), 18 h; max response: stronger effect = lower value. In a few lines: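 Environmental chemicals tested in qHTS format against parental HEK293 cells; 18 h treatment, 37 C; read-out ATP luminescence (CellTiter-Glo), 30 min RT development.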
Assay [4] is described as follows: qHTS assay for cell viability of the p53RE-bla HCT-116 cell line (AID 743292). Note: % is set by controls: 0 for no effect and ±100 for the full control effect; nearly all actives have a fitted effect of over 55% in size. The gist of the method:
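Luminescent ATP quantitation (CellTiter-Glo) served as the viability read-out; reagent was added after 16 h compound exposure at 37 C and read after 30 min at room temperature. Cells: p53RE-bla HCT-116, 4,000 per well.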

The nature of assay [5]: High-throughput drug toxicity screening in the BPDCN cell line Cal-1 (AID 1224825; call rule not given here). The note with it: Cal-1 BPDCN cell viability, qHTS; at 45.8 µM (top of the series) unless noted. The gist of the method: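 Cal-1 cells, 500 per well in phenol-red-free RPMI with 10% FBS, exposed to compounds for 48 hours at 37C, 5% CO2. Viability read by CellTiter-Glo luminescence; percent activity normalized to DMSO (100%) and 9.2 uM bortezomib final (0%).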

Assay [6] in a line: qHTS assay for measurement of the activity of small molecule inhibitors on Zika virus induced Caspase-3 activity in human iPSC derived neural progenitor cells (hNPCs) (AID 1224857). Note: % of control where 0% means no effect; nearly all actives have a fitted effect of over 65% in size. The gist of the method: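 Caspase-3/7 induction by a 6-hour ZIKV infection was quantified with a luminescent Caspase-Glo 3/7 reagent incubated 30 minutes at room temperature. Compounds were preincubated with hNPCs for 1 hour; inhibition was calculated against uninfected and infected control wells.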

The nature of assay [7]: qHTS Screen of the MIPE 4.0 Collection Against Ewings Sarcoma (RDES) (AID 1259252). Note: nearly all actives have a fitted effect of over 35% in size. Note: potency is the fitted concentration of half-maximal effect. The gist of the method:
(§1)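 Dose series incubated 48 h with cells in RPMI plus 5% FBS, glutamine and penicillin/streptomycin; cell viability then quantified via CellTiter-Glo.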

Assay [8] is described as follows: qHTS Screen of the MIPE 4.0 Collection Against Ewings Sarcoma (TC71) (AID 1259253). Note: nearly all actives have a fitted effect of over 40% in size. Note: potency is the fitted concentration of half-maximal effect. The gist of the method:
as §1

A short description of assay [9]: qHTS Screen of the MIPE 4.0 Collection Against Ewings Sarcoma (EW8) (AID 1259255).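 For viability: 100% = DMSO-treated cells and 0% = medium-only wells without cells.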 Note: nearly all actives have a fitted effect of over 35% in size. Note: potency is the fitted concentration of half-maximal effect. The gist of the method:
as §1

The nature of assay [10]: qHTS Screen of the MIPE 4.0 Collection Against Ewings Sarcoma (TC32) (AID 1259256). Note: nearly all actives have a fitted effect of over 45% in size. Note: potency is the fitted concentration of half-maximal effect. The gist of the method: as §1
Assay [11] can be described thus: qHTS profiling of the MIPE4 collection as inhibitors of Plasmodium falciparum (3D7) proliferation (AID 743344; call rule not given here;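 note: scaled between DMSO vehicle wells and 0.29 µM artemisinin as full inhibition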). The note with it: P. falciparum 3D7 in erythrocytes, SYBR Green DNA fluorescence, 72 h; at 28.5 µM (top of the series) unless noted. In a few lines:
(§2)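 Erythrocytes infected with P. falciparum (0.3% parasitemia, 2.5% hematocrit) incubated with compounds 72 h at 37 C, 5% CO2. Lysis with saponin/Triton buffer containing SYBR Green I, overnight at room temperature in the dark; DNA fluorescence (485/535 nm) normalised to 0.29 uM artemisinin and DMSO.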

Assay [12] can be described thus: qHTS profiling of the MIPE4 collection as inhibitors of Plasmodium falciparum (DD2) proliferation (AID 743345; call rule not given here). Conditions: P. falciparum Dd2 in erythrocytes, SYBR Green DNA, 72 h; at 28.5 µM (top of the series) unless noted. In a few lines:
as §2

Assay [13] can be described thus: qHTS profiling of the MIPE4 collection as inhibitors of Plasmodium falciparum (DD2) proliferation (Rep 2) (AID 743346; call rule not given here). Conditions: P. falciparum Dd2 in erythrocytes, SYBR Green DNA, 72 h; at 28.5 µM (top of the series) unless noted. The gist of the method:
as §2

The nature of assay [14]: qHTS profiling of the MIPE4 collection as inhibitors of Plasmodium falciparum (HB3) proliferation (AID 743347; call rule not given here;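 note: plate controls were DMSO vehicle wells for no effect and artemisinin wells for full effect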). Conditions: P. falciparum HB3 in erythrocytes, SYBR Green DNA, 72 h; at 28.5 µM (top of the series) unless noted. The gist of the method:
as §2

The nature of assay [15]: qHTS assay for measurement of the activity of small molecule inhibitors on Zika virus induced Caspase-3 activity in human astrocytoma cells (AID 1224859).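 Note: plate controls were ZIKV-infected untreated cells for no effect and uninfected cells for full effect.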 The gist of the method:
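In SNB-19 cells plated at 250 cells/well and grown 16-20 h, compounds were applied 1 h before ZIKV (2 FFU/cell). Six hours later caspase-3/7 luminescence was recorded.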

Assay [16] can be described thus: qHTS profiling for inhibitors of Plasmodium falciparum (3D7) proliferation (AID 743322).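 Note: infected erythrocytes exposed to compound for 72 h before lysis; 100% = DMSO vehicle wells and 0% = 0.29 µM artemisinin.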 The note with it: P. falciparum 3D7 proliferation, at 28.7 µM (top of the series). In a few lines:
as §2

The nature of assay [17]: qHTS profiling for inhibitors of Plasmodium falciparum (DD2) proliferation (AID 743323; call rule not given here). Conditions: at 28.7 µM (top of the series), lower = more inhibition. The gist of the method: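 Parasite DNA quantified by SYBR Green fluorescence (ex 485, em 535 nm) after saponin/Triton lysis and overnight dark incubation. Cultures: 0.3% parasitemia, 2.5% hematocrit, 72 h, 37 C; data scaled between DMSO and 0.29 uM artemisinin.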

Assay [18] can be described thus: qHTS profiling for inhibitors of Plasmodium falciparum (HB3) proliferation (AID 743324).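 Note: 100% = DMSO vehicle wells and 0% = artemisinin-treated control wells.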 Conditions: Plasmodium falciparum HB3 blood-stage proliferation; at 28.7 µM (top of the series). The gist of the method: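 P. falciparum HB3 grown in erythrocytes (0.3% parasitemia, 2.5% hematocrit final) with compound for 72 h at 37 C, 5% CO2. Parasite DNA detected by SYBR Green after saponin/triton lysis overnight; normalized to 0.29 uM artemisinin and DMSO.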

The target in assay [19] is T1, Hexokinase-4 (Homo sapiens) + Glucokinase regulatory protein (Homo sapiens). Put plainly: qHTS assay for inhibitors of recombinant human GCK-GKRP interaction: ADP-Glo assay (AID 743206).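 Note: plate controls were DMSO plus enzyme for no effect and no enzyme for full effect.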 The gist of the method:
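GST-GCK and FLAG-GKRP (15 nM each in the dispensed mix, with 2 uM S6P) react with 0.4 mM ATP and 5 mM glucose (final) in Hepes pH 7.6 for 60 min at room temperature. ADP is measured by ADP-Glo luminescence.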

T1 sequence (P35557 whole entry, looked up): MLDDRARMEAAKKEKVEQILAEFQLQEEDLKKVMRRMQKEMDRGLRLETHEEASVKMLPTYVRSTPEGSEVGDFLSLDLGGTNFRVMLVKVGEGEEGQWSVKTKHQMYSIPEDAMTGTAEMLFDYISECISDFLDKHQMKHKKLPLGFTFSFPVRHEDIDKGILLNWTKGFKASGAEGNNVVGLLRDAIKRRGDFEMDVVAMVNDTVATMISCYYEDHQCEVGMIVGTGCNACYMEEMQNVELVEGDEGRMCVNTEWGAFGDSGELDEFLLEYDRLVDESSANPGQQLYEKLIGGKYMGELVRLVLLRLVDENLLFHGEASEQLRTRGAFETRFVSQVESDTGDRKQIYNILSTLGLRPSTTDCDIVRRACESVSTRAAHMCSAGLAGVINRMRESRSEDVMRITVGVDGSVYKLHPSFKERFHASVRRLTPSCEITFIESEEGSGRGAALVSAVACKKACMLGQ
T1 sequence (Q14397 whole entry, looked up): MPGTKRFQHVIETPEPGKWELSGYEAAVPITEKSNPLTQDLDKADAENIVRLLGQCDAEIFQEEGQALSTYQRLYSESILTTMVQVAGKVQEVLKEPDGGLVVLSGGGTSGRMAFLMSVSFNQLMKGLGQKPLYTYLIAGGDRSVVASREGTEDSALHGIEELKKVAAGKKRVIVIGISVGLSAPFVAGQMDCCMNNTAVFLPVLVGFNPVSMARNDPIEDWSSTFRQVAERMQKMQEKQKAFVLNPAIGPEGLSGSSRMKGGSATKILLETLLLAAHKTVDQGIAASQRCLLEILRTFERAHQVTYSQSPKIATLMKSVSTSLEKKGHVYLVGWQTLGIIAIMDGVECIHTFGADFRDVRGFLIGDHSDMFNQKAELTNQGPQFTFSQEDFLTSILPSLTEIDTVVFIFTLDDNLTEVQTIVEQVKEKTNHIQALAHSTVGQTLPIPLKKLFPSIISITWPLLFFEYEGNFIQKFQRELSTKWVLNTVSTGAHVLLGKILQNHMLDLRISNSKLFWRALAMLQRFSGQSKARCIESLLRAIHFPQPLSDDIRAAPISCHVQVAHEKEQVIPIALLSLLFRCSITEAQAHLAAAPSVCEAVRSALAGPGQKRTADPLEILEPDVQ

For `CC(C)C(=O)Nc1ccc([N+](=O)[O-])c(C(F)(F)F)c1`, the Potency result in [1], in assay [4] and in assay [6] was “inactive” throughout. The max response in [2] was -7.87% (inactive) and -5.86% (inactive); in assay [3] it was -5.73% (inactive) and -15.5% (inactive). Further, the viability (% of control) in assay [5] stood at 5.71%. Besides, the Potency in assay [7] is 7.43 µM (active); in [8], 10.5 µM (active); in assay [9], 13.2 µM (active); in assay [10], 13.2 µM (active).
For `C[C@@H]1CC(=O)NN=C1c1ccc(NN=C(C#N)C#N)cc1`, in [2], the max response is 16.6% (inactive). For the same compound, the parasite growth, % of DMSO control in assay [11] is 8.76%. The parasite growth remaining, % of DMSO control (lower = more inhibition) in assay [12] is 6.4%. In addition, the parasite growth, % of control (lower = inhibition) in [13] amounted to 33.2%. Moreover, in [14], the growth, % of control came out at 9.14%. In assay [5], this compound had a viability (% of control) of 5.81%. Moreover, the Potency result in assay [6] and in assay [15] was “inactive” throughout. The results for the Potency in assay [8], in assay [9] and in assay [10] were 29.6 µM (active), 20.9 µM (active) and 20.9 µM (active), respectively.
`C[C@H]1c2cccc(O)c2C(O)=C2C(=O)[C@]3(O)C(O)=C(C(N)=O)C(=O)[C@@H](N(C)C)[C@@H]3[C@@H](O)[C@@H]21`: the Potency result in [1], in assay [6], in assay [15] and in assay [10] was “inactive” in each case. Besides, the max response in assay [2] was 18.1% (inactive). Moreover, in [16], the remaining parasite growth % (stronger effect = lower value) was 16.9%. The same compound yielded an activity, percent of control in [17] of 12.8%. In assay [18], this compound came in with a remaining proliferation (% of control), lower = more inhibition of 15.7%. The compound further registered a parasite growth, % of DMSO control in assay [11] of 6.81%. This compound gave a parasite growth remaining, % of DMSO control (lower = more inhibition) in assay [12] of 28.6%. Further, the parasite growth, % of control (lower = inhibition) in [13] stood at 14.3%. Moreover, the growth, % of control in assay [14] stood at 12.4%. This compound had a viability (% of control) in [5] of 19.9%.
For the compound `Cc1cc(C(C)(C)C)cc(C)c1CC1=NCCN1`, the Potency entry in [19], in [1], in assay [6], in assay [7], in [8] and in assay [9] was “inactive” each time. The Potency result in assay [10] is “inactive”. For the same compound, the max response in [2] was 3.97% (inactive) and -5.84% (inactive). The parasite growth, % of control (lower = inhibition) in [13] is 17.1%. The compound further yielded a viability (% of control) in assay [5] of 12.2%.
As for `CC(C)(C)C(=O)Oc1ccc(S(=O)(=O)Nc2ccccc2C(=O)NCC(=O)O)cc1`, in assay [2], the max response was 3.13% (inactive). Also, in assay [11], the parasite growth, % of DMSO control was 101%. Further, in assay [12], the parasite growth remaining, % of DMSO control (lower = more inhibition) stood at 92.3%. For the same compound, in assay [13], the parasite growth, % of control (lower = inhibition) was determined as 91.4%. Also, in [14], the growth, % of control is 67.9%. In assay [5], this compound yielded a viability (% of control) of 96%. In addition, the Potency entry in assay [6], in [15], in assay [7], in assay [8], in assay [9] and in [10] was “inactive” throughout.
In the case of `CN1CCN(CCCN2c3ccccc3Sc3ccc(Cl)cc32)CC1`, the Potency entry in [19], in assay [1] and in assay [6] was “inactive” throughout. This compound returned a parasite growth, % of DMSO control in assay [11] of 6.12%. Besides, the parasite growth remaining, % of DMSO control (lower = more inhibition) in [12] was 13%. The parasite growth, % of control (lower = inhibition) in assay [13] is 28.4%. This compound came in with a growth, % of control in assay [14] of 7.64%. Moreover, the viability (% of control) in assay [5] amounted to 22.7%. Further, the Potency in assay [10] was 26.4 µM (active).
With `Cc1cnc(C(=O)NCCc2ccc(S(=O)(=O)NC(=O)NC3CCCCC3)cc2)cn1`, the Potency result in [19], in assay [1], in assay [6] and in assay [15] was “inactive” each time. For the same compound, the max response in assay [2] was 32.6% (inactive) and 12.5% (inactive). Besides, in assay [11], the parasite growth, % of DMSO control amounted to 7.98%. Besides, in assay [12], the parasite growth remaining, % of DMSO control (lower = more inhibition) was determined as 12.7%. Also, the parasite growth, % of control (lower = inhibition) in [13] is 9.38%. Besides, in assay [14], the growth, % of control turned out to be 3.73%. For the same compound, the viability (% of control) in [5] stood at 58.3%.
`Nc1nnc(-c2cccc(Cl)c2Cl)c(N)n1`: the Potency result in assay [1] and in [6] was “inactive” in each case. Also, the max response in assay [2] was 5.45% (inactive) and 12.4% (inactive). Also, in [11], the parasite growth, % of DMSO control is 93.8%. In assay [12], this compound gave a parasite growth remaining, % of DMSO control (lower = more inhibition) of 98%. Moreover, the parasite growth, % of control (lower = inhibition) in [13] was found to be 104%. Moreover, the growth, % of control in assay [14] amounted to 98.1%. Moreover, the viability (% of control) in assay [5] was 36.7%.
